Screening data deposited in PubChem by several laboratories.
aDG glyco up = alpha-DG glycosylation activation; Pro5-aDG cells, alpha-DG glycosylation AlphaScreen (IIH6); 0% Pro5, 100% B10-LARGE cell signal; activation, % at 10 µM; 0.22% of 360,000 active; AID 624168;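 active = activation of at least 8% versus controls, or a plate z-score of at least 8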;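 note: Pro5 are CHO cells carrying HIG-tagged alpha-DG that lacks glycosylation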
HIV Env fusion = blocks HIV Env-driven cell-cell fusion; HeLa-JRFL Env/CEM21 cell fusion, luciferase; inhibition, % at 12.3 µM; 1.1% of 360,000 active; AID 651610;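 active = mean replicate inhibition score of at least 50 and every replicate individually at or above 50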;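 note: 0% = plate neutral controls and 100% = maraviroc near 300 nM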
COUP-TFII inh = NR2F2 (human) inhibition, primary screen; P24468; HEK293T NGFI-A luciferase reporter, luminescence; inhibition, % at 8.6 µM; 0.7% of 370,000 active;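 active = inhibition above a per-plate cutoff, mean inhibition of test wells between control levels plus 3 SD, cut at about 38% in these data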;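 note: cells cotransfected with COUP-TFII expression vector driving the NGFI-A reporter; 0% = median of COUP-TF2 test wells and 100% = reporter-only cells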
Target sequence (P24468 whole entry, looked up): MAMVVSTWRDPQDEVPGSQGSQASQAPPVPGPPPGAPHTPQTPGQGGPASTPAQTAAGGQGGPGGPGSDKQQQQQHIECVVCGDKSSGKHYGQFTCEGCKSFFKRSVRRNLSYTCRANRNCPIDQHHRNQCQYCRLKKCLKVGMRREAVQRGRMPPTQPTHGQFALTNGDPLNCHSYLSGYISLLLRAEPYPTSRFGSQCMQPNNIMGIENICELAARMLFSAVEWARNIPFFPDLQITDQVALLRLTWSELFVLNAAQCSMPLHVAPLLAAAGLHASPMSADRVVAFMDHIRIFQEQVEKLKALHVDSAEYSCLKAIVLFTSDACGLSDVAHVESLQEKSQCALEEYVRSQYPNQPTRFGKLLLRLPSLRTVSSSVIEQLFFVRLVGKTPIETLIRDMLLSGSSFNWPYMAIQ
Gli-Sufu block = Gli-Sufu pathway antagonism; 0.74% of 340,000 active; inhibition, % at 5 µM; Sufu-KO-LIGHT fibroblasts, Gli luciferase reporter luminescence;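 active = inhibition above about 55%, limit read from the data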;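 note: 0% = DMSO-treated cells and 100% = wells with medium but no cells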
GalR3 antagonist = human GalR3 antagonism. O60755. HEK293 GalR3-CNG cAMP membrane potential fluorescence; galR3 body fused to GalR1 C-terminus. inhibition, % at 3 µM. 0.44% of 360,000 active;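 active = inhibition above the screen-wide average plus 3 SD, cut at about 13% in these data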;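 note: forskolin and galanin both at EC90 stimulate the cells; cAMP rise reported by CNG channel membrane potential dye signal; 0% = forskolin plus galanin with DMSO and 100% = forskolin alone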
Target sequence (O60755 1-299 limits assumed): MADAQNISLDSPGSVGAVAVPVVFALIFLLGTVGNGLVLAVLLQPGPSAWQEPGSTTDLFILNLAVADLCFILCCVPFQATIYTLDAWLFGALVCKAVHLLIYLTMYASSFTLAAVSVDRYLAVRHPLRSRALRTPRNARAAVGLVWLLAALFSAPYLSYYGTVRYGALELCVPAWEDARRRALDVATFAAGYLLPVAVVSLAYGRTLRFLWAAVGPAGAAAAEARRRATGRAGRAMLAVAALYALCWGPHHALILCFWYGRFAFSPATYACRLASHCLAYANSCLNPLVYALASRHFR
GalR3 conf = GalR3 (human) antagonism, confirmation | AID 652245 | inhibition, % at 3 µM | HEK293 GalR3 CNG cAMP biosensor, membrane potential fluorescence; galR3 fused to GalR1 carboxy tail; challenged with forskolin and galanin at EC90 | shares compounds with GalR3 antagonist | 59% of 1,600 active;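 active = inhibition above the primary screen's cutoff, the mean inhibition of all screened compounds plus 3 SD, cut at about 13% in these data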;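 note: 0% = forskolin plus galanin and 100% = forskolin alone with DMSO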
HEK-CNG parental = acts as nonspecific agonist in parental HEK-CNG cells; shares compounds with GalR3 antagonist; 10% of 1,600 active; AID 652268; HEK293-CNG parental cells, cAMP membrane potential fluorescence; normalised: DMSO wells 0%, forskolin wells 100%; activation, % at 3 µM; in the data active = activation above about 1.3%
VP16 Luc counter = inhibits VP16 reporter, flagging COUP-TFII antagonist hits | HEK293 Gal4-VP16 luciferase reporter, luminescence | 25% of 2,500 active | inhibition, % at 8.5 µM | shares compounds with COUP-TFII inh; in the data active = inhibition above about 13%
COUP-TFII conf = confirmation of human COUP-TFII (NR2F2) inhibitors; inhibition, % at 8.5 µM; shares compounds with COUP-TFII inh; HEK293 NGFI-A luciferase reporter, luminescence; 45% of 2,500 active;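 active = mean inhibition over three repeats above a set limit taken from the earlier primary screen, cut at about 38% in these data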;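 note: 100% = cells given the luciferase reporter alone without the COUP-TF2 vector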
The depositor's hits bear a star; ? = inconclusive; · = no result shown; [ ] = dose if it differs, or a comment. Only some compounds are listed: those with a hit (about 2.1% of all), similar ones and a draw of the others.

SMILES | aDG glyco up | HIV Env fusion | COUP-TFII inh | Gli-Sufu block | GalR3 antagonist | GalR3 conf | HEK-CNG parental | VP16 Luc counter | COUP-TFII conf
COc1ccccc1-c1ccc2c(c1)O[C@@H](CN(C)S(=O)(=O)c1ccccc1)[C@@H](C)CN([C@H](C)CO)S2(=O)=O | · | 29.0[16.7 µM] | · | · | · | · | · | · | ·
COc1ccc(-c2ccc3n(c2=O)C[C@H]2[C@H](CO)[C@@H](C(=O)NC4CCC4)N(S(C)(=O)=O)[C@@H]32)cc1 | · | 2.4[16.7 µM] | · | · | · | · | · | · | ·
C[C@H]1CN([C@@H](C)CO)C(=O)c2cccc(NC(=O)C3CCCCC3)c2O[C@@H]1CN(C)S(C)(=O)=O | · | 9.2[16.7 µM] | · | · | · | · | · | · | ·
CC(C)(C)C(=O)N1CCN(c2nc3ccccc3s2)CC1 | 0.2 | -35.4 | -32.6 | -61.4 | -5.7 | · | · | · | ·
COc1ccc2c3c([nH]c2c1)[C@@H](CO)N(Cc1cccnc1)CC31CN(C(=O)c2cccnc2)C1 | · | -27.6[16.7 µM] | · | · | · | · | · | · | ·
O=C(Nc1cccc(Br)c1)c1ccc(Cl)c(S(=O)(=O)N2CCOCC2)c1 | 2.4 | · | 58.6* | 20.1 | 88.0* | 99.7* | -0.8 | -5.7 | 57.3*
COc1ccc(CNC(=O)C[C@@H]2C[C@@H]3c4cc(NC(=O)CN(C)C)ccc4O[C@@H]3[C@@H](CO)O2)cc1 | · | -0.8[16.7 µM] | · | · | · | · | · | · | ·
COCCNC(=O)COc1ncnc2scc(-c3ccc(F)cc3)c12 | -0.2 | 11.5 | -6.1 | -5.2 | -7.1 | · | · | · | ·
COc1ccccc1CN1[C@@H]2c3ccc(C4=CCCC4)c(=O)n3C[C@H]1[C@H](CO)[C@H]2C(=O)N(C)C | · | 1.2[16.7 µM] | · | · | · | · | · | · | ·
CC(Nc1ncnc2sccc12)c1ccccc1 (configuration not stated) | 2.2* | 18.3 | 59.9* | 70.5* | 93.7* | 105.2* | 0.3 | 2.6 | 61.0*
NCCCCCCNC(=O)[C@H]1C[C@H]2C(=O)N[C@@H](Cc3ccccc3)C(=O)N2[C@H]1c1cccc(OCCO)c1 | · | -6.0[16.7 µM] | · | · | · | · | · | · | ·
Cc1ccc(C(=O)NC2CCCc3c2cnn3-c2ccc(F)cc2F)cn1 (configuration not stated) | 0.8 | · | 56.1* | · | 97.2* | 109.7* | -0.5 | 5.2 | 59.4*
CN1CCN(c2ccc(CNS(=O)(=O)Cc3cccc(C(F)(F)F)c3)cc2)CC1 | 1.0 | -4.5 | 60.8* | 38.0 | 59.7* | 110.9* | -0.3 | -2.9 | 45.0*
CC(=O)c1ccc(N2CCN(S(=O)(=O)c3ccc4c(c3)CC(C)N4C(C)=O)CC2)cc1 (configuration not stated) | 3.5 | 51.9 | 58.9* | 57.2* | 98.5* | 105.6* | -0.3 | -2.1 | 44.3*
CCN(CC)c1ccc(C(=C2C=CC(=[N+](CC)CC)C=C2)c2ccccc2)cc1 | -0.7 | 80.6* | 105.2* | 92.3* | 33.5* | 64.1* | 1.4* | 98.2* | 112.7*
Cc1[nH]c2ccccc2c1/C=C/c1cc[n+](C)cc1 | 0.0 | · | 16.5 | 19.5 | -0.9 | · | · | · | ·
CC(=O)N1c2ccc(S(=O)(=O)NCC3CCC(C(=O)Nc4cccc(C)n4)CC3)cc2CC1C (configuration not stated) | 1.2 | 5.2 | 56.3* | 40.4 | 24.5* | 11.5 | -0.3 | -3.4 | 28.0
COc1cc(NC(=O)c2ccnc(N)c2)cc(C(=O)Nc2cccc(C(F)(F)F)c2)c1 | 0.0 | 17.1 | 8.7 | 0.6 | -7.2 | · | · | · | ·
Cc1ccc(NC(=O)CSc2nn(-c3ccccc3)c(=S)s2)cc1S(=O)(=O)N(C)C | 2.9 | 49.2 | 68.1* | 8.1 | 71.5* | 93.1* | -0.4 | 2.3 | 63.1*
COc1ccc(CNC(=O)c2sc(=O)n(Cc3ccc(-c4ccccc4)cc3)c2C)cc1OC | 0.9 | ? | 44.5* | · | 26.3* | 16.0* | -0.6 | 1.7 | 40.7*
COc1ccc2c3c(n(C)c2c1)[C@H](CO)N(C(=O)Nc1ccc(F)cc1)CC31CCN(Cc2cccc(F)c2)CC1 | · | 47.2[16.7 µM] | · | · | · | · | · | · | ·
O=C(N[C@H]1CC[C@H](CCNC(=O)C2CCC2)O[C@@H]1CO)c1ccccn1 | · | 9.6[16.7 µM] | · | · | · | · | · | · | ·
CC1(C)CC2CC(C)(CN2S(=O)(=O)c2ccc(C(=O)Nc3cccc(S(=O)(=O)N4CCOCC4)c3)cc2)C1 (configuration not stated) | 2.9 | 24.9 | 68.4* | 26.8 | 87.0* | 115.4* | -1.9 | 0.5 | 62.8*
COc1cccc(CN(C)C(=O)CNC(=O)c2ccc(-c3ccccc3)cc2)c1OC | 0.5 | 45.3 | 58.0* | 7.3 | 53.3* | 116.1* | -0.9 | 2.8 | 46.6*
CCC(C)(C)c1ccc(OCCCC[n+]2cccc(C)c2C)c(C(C)(C)CC)c1 | 0.3 | 99.2* | 57.1* | 84.9* | 15.1* | 66.6* | 1.3* | 14.3* | 59.9*
SMILES | aDG glyco up | HIV Env fusion | COUP-TFII inh | Gli-Sufu block | GalR3 antagonist | GalR3 conf | HEK-CNG parental | VP16 Luc counter | COUP-TFII conf
Cc1cc(Br)c(OCc2ccc(C(=O)N/N=C/c3ccc[nH]3)cc2)c(Br)c1 | 0.9 | 91.4* | 68.3* | 83.4* | 61.0* | 12.4 | 0.1 | 28.9* | 78.3*
CCN(CC)c1ccc(C(=C2C=CC(=[N+](CC)CC)C=C2)c2ccc(N(CC)CC)cc2)cc1 | -1.5 | 62.1* | 83.4* | 87.2* | 32.5* | 35.6* | -3.6 | 57.0* | 79.6*
CC(=O)c1ccc(OCCCC(=O)Nc2ccc(Cl)c(S(=O)(=O)N3CCOCC3)c2)cc1 | 0.4 | · | 69.8* | 9.1 | 87.2* | 92.7* | -0.7 | 2.7 | 55.7*
CC(C)Cc1ccc(CN2CCCC(NC(=O)c3ccnn3C)C2)cc1 (configuration not stated) | 0.8 | · | 45.7* | 41.0 | 32.0* | 0.2 | 0.2 | -6.7 | 18.3
FC(F)(F)c1cnc(N2CCCN(C(=S)Nc3ccccc3)CC2)c(Cl)c1 | 0.5 | 87.1* | 39.4* | 12.3 | 40.1* | 79.8* | -0.5 | -6.8 | 24.6
COCC(=O)N(C)C[C@H]1Oc2ncc(Br)cc2C(=O)N([C@@H](C)CO)C[C@@H]1C | · | -11.6[16.7 µM] | · | · | · | · | · | · | ·
COc1cc(OC)cc(C(=O)N[C@H](C(=O)OCC(=O)c2c[nH]c3ccccc23)C(C)C)c1 | 0.5 | · | 14.1 | -5.7 | -6.2 | · | · | · | ·
